# Source: PubChem (National Center for Advancing Translational Sciences (NCATS))
# HT1080 IDH1KD tx = toxicity to HT-1080 IDH1 knockdown cells (counter line); HT-1080 IDH1 knockdown viability, ATP luminescence, 48 h; 360,000 compounds, 2% hits; Potency, µM (highest dose often 46.1 µM), inactives show at the top dose activity, negative = toxicity, actives largely listed as cytotoxic;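 also: potency is read from the fitted curve at half-maximal effect; 0% = DMSO wells and -100% = cell-free medium wells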
#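 IDH1KD HT-1080 cells, 750/well, RPMI + 5% FBS; compound pinned after 2 h settling; 48 h, 37 °C; CellTiter-Glo luminescence; % activity normalised to DMSO and no-cell wells; curves fitted, classed by r2 and efficacy.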
# TDP1 cell CPT = growth inhibition of DT40 Tdp1-/-;hTDP1 cells with camptothecin (screen for TDP1 inhibitors); 420,000 compounds, 12% hits; Potency, µM (highest dose often 46.2 µM), inactives show at the top dose activity change, negative = growth inhibition, usual class: inhibitors; chicken DT40 Tdp1-/-;hTDP1 cells + 20 nM CPT, ATP luminescence, 48 h; also: potency is read from the fitted curve at half-maximal effect; nearly all actives have a fitted effect of over 55% in size
#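 Chicken DT40 Tdp1-/- cells stably complemented with human TDP1 were seeded at 400 cells/well in medium containing 20 nM camptothecin, exposed to pin-transferred compounds, and grown at 37 °C for at least 48 hr. Viability was read as ATP luminescence.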
# DT40 TDP1 no CPT = qHTS for Inhibitors of human tyrosyl-DNA phosphodiesterase 1 (TDP1): qHTS in cells in absence of CPT; DT40 Tdp1-/- hTDP1 cells, no CPT, ATP luminescence, 48 h; AID 686978, 2013; 420,000 compounds, 15% hits; Potency, µM (titrated, usually from 46.2 µM), for the others: top-dose activity change, negative = growth inhibition, usual class: inhibitors; also: potency is read from the fitted curve at half-maximal effect; nearly all actives have a fitted effect of over 55% in size
#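 Growth of hTDP1-complemented DT40 Tdp1-knockout cells is measured by ATP luminescence after at least 48 hr compound exposure at 37 °C, with DMSO substituting for the 20 nM CPT used in the parallel screen.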
# IL-1B inflam inh = inhibitors of inflammasome signaling (IL-1 beta secretion) | THP-1 LPS/ATP IL-1B secretion, AlphaLISA, 16 h; stronger effect = lower value | activity change, % at 57.5 µM | 360,000 compounds, 4.7% hits | AID 743279; in the data active = activity change below about -50%; inconclusive = mostly about -30% to -49%
#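 Secreted IL-1B measured by AlphaLISA bead assay after 16 h compound exposure of THP-1 cells; compounds (final up to 57.5 uM) added 1 h before LPS (250 ng/mL) and ATP (1.25 mM) stimulation; lower signal means less secretion.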
# HT1080NT lethal = kills 2HG-producing HT-1080-NT fibrosarcoma cells | Potency, µM (top dose mostly 46.1 µM), without a hit: at the top dose activity, negative = less viability, usual class: cytotoxic | 360,000 compounds, 1.6% hits | HT-1080-NT fibrosarcoma viability, CellTiter-Glo ATP luminescence, 48 h;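 also: NT is the 2HG producing partner of a matched IDH1 knockdown line; potency is read from the fitted curve at half-maximal effect; 0% = DMSO-treated cells and -100% = media-only wells without cells; nearly all actives have a fitted effect of over 55% in size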
#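 Viability of the 2HG-overproducing fibrosarcoma line after 48 hours of compound exposure at 37 degrees C was determined by luminescence with CellTiter-Glo, and concentration-effect curves were then fitted and categorized.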
# An asterisk follows results filed as active; i = inactive; ? = inconclusive; . = not tested or not shown. Compounds with a hit are over-represented: about 19% of the library has one in this group of screens. Unless noted, calls follow the shape of the dose curve; as a rule, active = well fitted curve in the direction sought with a large enough effect; inconclusive = small, poorly fitted or top-dose-only effect, or another doubt; inactive = no such curve, though single readings can be large; an effect the other way counts as inactive or inconclusive. Unless noted, % is scaled to controls: 0 for no effect and ±100 for the full control effect.
SMILES,HT1080 IDH1KD tx,TDP1 cell CPT,DT40 TDP1 no CPT,IL-1B inflam inh,HT1080NT lethal
CC(=O)c1ccc(NC(=O)c2cc(C)nc3c2c(C)nn3-c2ccc(C)cc2)cc1,.,-23%,-23%,.,.
COc1ccccc1C(=O)N1CCC(c2noc(-c3ccc(S(=O)(=O)N4CCCC4)cc3)n2)CC1,.,23µM*,16µM*,.,.
C[C@@H]1CN(C(=O)c2cc(COc3cccc(C(F)(F)F)c3)on2)C[C@H](C)O1,-2%,?,?,-7,0%
CC(C)c1cc(-c2cc(C(=O)Nc3ccccc3)on2)nc(NC2CCCC2)n1,-1%,26µM*,?,-19,11%
CC1CCCN(C(=O)COc2ccc(Nc3ccccc3)cc2)C1 (stereo not given),0%,?,?,0,-6%
CCOc1ccccc1C(=O)NC(C(=O)OCC(=O)Nc1nnc(-c2ccccc2)o1)C(C)C (stereo not given),-5%,-8%,-20%,15,-8%
CN1C[C@@H]2[C@@H]3C(=O)N(Cc4ccccc4)C(=O)[C@@H]3[C@](Cc3ccccc3)(C1=O)N2C(=O)c1ccc(Cl)cc1,7%,?,-9%,-18,4%
C[C@@H]1COC(=O)[C@@H](CC(=O)OC(C)(C)C)C/C=C\C[C@H](CC(=O)N(CCO)Cc2ccccc2)C(=O)N1,18%,?,?,17,16%
COc1ccc(C(=O)O/N=C/c2ccc(S(=O)(=O)c3ccc(Cl)cc3)nc2)cc1,22%,4%,-8%,-15,17%
CC(C)C(C=Cc1ccccc1)=NNS(=O)(=O)c1ccccc1,0%,8.2µM*,-14%,14,2%
CC(C)CC1C(=O)N(Cc2cn(CCC3OCCO3)nn2)CCS(=O)(=O)N1Cc1ccc(-c2cccc(CO)c2)cc1 (stereo not given),5%,?,23µM*,-11,12%
CN(NC(=O)c1ccc(Cl)cc1)c1nc(-c2ccccc2)nnc1C(F)(F)F,-15%,21µM*,15µM*,5,-14%
N#CCSc1nnc(N)s1,13%,7%,-1%,12,7%
COc1ccccc1NC(=O)c1cc2ccc(O)cc2o/c1=N\O,?,?,?,-63*,?
Cc1ccc(NC(=O)COc2cccc(Oc3ccccc3)c2)cc1S(=O)(=O)N1CCOCC1,-11%,?,?,18,-10%
Cc1sc2nc(CN3CCOCC3)nc(Cl)c2c1C,-5%,-10%,-15%,-96*,2%
CCC(=O)N1N=C(c2ccc(Cl)cc2)CC1c1ccco1 (stereo not given),-10%,23µM*,12µM*,.,-3%
COc1ccccc1NC1=C(Cl)C(=O)OC1OC(=O)c1ccco1 (stereo not given),?,23µM*,21µM*,-25,21µM*
Cc1ccccc1C1c2[nH]c3ccccc3c2CCN1CCCn1cccn1 (stereo not given),-13%,?,13µM*,-20,0%
O=C(COc1ccc(Br)cc1)Nc1ccc(N2CCOCC2)cc1N1CCOCC1,-8%,-23%,-3%,-9,2%
COc1cc(CNc2ncnc3c2ncn3[C@H]2CN(Cc3cccc4ccccc34)C[C@@H](CO)O2)cc(OC)c1OC,?,18µM*,23µM*,-15,?
CCC(C)Sc1cc(-c2nc3ccc(C)cn3c2NCc2ccccc2)ccc1OC (stereo not given),?,4.6µM*,4.1µM*,-102*,?
CCCc1cc(=O)oc2cc(OC(C)C(=O)NCCCn3ccnc3)ccc12 (stereo not given),11%,-9%,5%,33,4%
CCc1sc(C(=O)N(CCOC)c2c(N)n(Cc3ccccc3)c(=O)[nH]c2=O)cc1C,-1%,-3%,6%,-16,3%
COc1ccc(-c2oc(NC(=O)CCl)c(C#N)c2-c2ccc(OC)cc2)cc1,?,6.5µM*,5.2µM*,-93*,?
SMILES,HT1080 IDH1KD tx,TDP1 cell CPT,DT40 TDP1 no CPT,IL-1B inflam inh,HT1080NT lethal
Cc1ccc(-c2ccc(/C=C/C(=O)c3ccccc3)o2)cc1,2%,?,23µM*,-79*,-5%
Cc1ccc(-n2nc(C)c(C3(O)C(=O)N(C)c4ccccc43)c2N)cc1 (stereo not given),0%,?,?,0,1%
CC1(C)Cc2c(cnn2-c2ccc(F)cc2)C(NC(=O)CCN2CCCCC2=O)C1 (stereo not given),7%,-13%,-25%,16,6%
O=C(CSc1ccccc1C(=O)NCc1ccccc1)NC12CC3CC(CC(C3)C1)C2,-2%,?,29µM*,?,-9%
OC[C@@H]1CN(Cc2cccc(C(F)(F)F)c2)C[C@H](n2cnc3c(NC4CC4)ncnc32)O1,19%,?,?,7,2%
COC(=O)/C=C\c1cc(O)ccc1O,.,0.6µM*,0.6µM*,.,.
O=C(CSc1ccc(-c2cccc([N+](=O)[O-])c2)nn1)N1CCCCCC1,6%,?,?,-54*,-3%
O=C(CSc1ccc(-c2cccs2)nn1)Nc1cccc(F)c1,.,15µM*,23µM*,.,.
COc1ccc(-n2ncc3c(NC(C)(C)CO)ncnc32)cc1,.,-20%,-27%,.,.
c1ccc2c(c1)CCN(c1nc(CN3CCOCC3)nc3sc4c(c13)CCCC4)C2,-22%,23µM*,16µM*,-51*,-15%
Cc1ccc(-n2[nH]c(C)c(C=Nc3cc(C)ccn3)c2=O)cc1,23µM*,?,?,0,10µM*
COCCCNC(=O)c1c(N)n(/N=C/c2cccs2)c2nc3ccccc3nc12,-1%,18µM*,?,1,-4%
COc1ccccc1NC(=O)N1CCC(NC(=O)C(Cc2ccccc2F)NC(C)=O)CC1 (stereo not given),4%,-6%,9%,12,1%
CCC(=O)N1Cc2cc(C(=O)Nc3nccs3)nc(-c3cccc(-c4ccccc4OC)c3)c2[C@@H]1CCO,-11%,4.6µM*,4.6µM*,-4,?
CC1=C(C(=O)Nc2cccc(C)n2)C(c2ccc3c(c2)OCO3)C2=C(CC(c3ccco3)CC2=O)N1 (stereo not given),-1%,-10%,-7%,?,0%
O=C(c1ccc2[nH]ccc2c1)N1CCCC(Nc2ccccc2)C1 (stereo not given),-3%,-3%,10%,-13,12%
O=C1[C@H]2[C@H](C=CC[C@H]2C(=O)N2CCN(c3ccccc3)CC2)CCN1Cc1ccccc1,0%,?,14µM*,2,-3%
O=C1NC[C@H](Cc2ccc(O)cc2)N(C[C@H]2CCCN2C[C@H](Cc2ccc(O)cc2)N2C[C@H](Cc3ccc(O)cc3)N(CCc3ccccc3)C(=O)C2=O)C1=O,5%,-14%,0%,-4,13%
CCCCN(C)C(=O)C1CCCN(c2ncnc3onc(-c4ccc(F)cc4)c23)C1 (stereo not given),.,15µM*,23µM*,.,.
